Assay [1] can be described thus: antimalarial activity against Dd2 strain (AID 2302;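 active means growth inhibition above 50% at the single 2 µM test dose, taken to imply half-maximal potency below 2 µM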;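 further: 0% = DMSO untreated growth and 100% = chloroquine plus artemisinin killed control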). Particulars: P. falciparum Dd2 in RBCs, LDH growth readout, 72 h; at 2 µM; hits give high values.
Assay [2] in a line: HepG2 cytotoxicity, primary screen, cytotoxicity control for P. falciparum antimalarial project, cell-based, ATP luminescence (AID 2303;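 active means inhibition above 50%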;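 further: 0% = DMSO wells and 100% = digitonin-killed cells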). Conditions: HepG2 viability, 24-48 h, at 10 µM, hits give high values.
The target in assay [3] is L-lactate dehydrogenase (Plasmodium falciparum (isolate CDC / Honduras)) (UniProt Q27743). The assay is described as follows: PfLDH activity inhibition – cell lysate, 3D7 strain, counter-screen for P. falciparum growth inhibition project (AID 2304).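 Further: 0% = vehicle and 100% = reference inhibitor.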 Particulars: P. falciparum 3D7 crude extract, LDH APAD/NBT absorbance; at 2 µM; hits give high values. For orientation: Counterscreens check selectivity or assay interference.
L-lactate dehydrogenase (Plasmodium falciparum (isolate CDC / Honduras)), sequence (Q27743 whole entry, looked up): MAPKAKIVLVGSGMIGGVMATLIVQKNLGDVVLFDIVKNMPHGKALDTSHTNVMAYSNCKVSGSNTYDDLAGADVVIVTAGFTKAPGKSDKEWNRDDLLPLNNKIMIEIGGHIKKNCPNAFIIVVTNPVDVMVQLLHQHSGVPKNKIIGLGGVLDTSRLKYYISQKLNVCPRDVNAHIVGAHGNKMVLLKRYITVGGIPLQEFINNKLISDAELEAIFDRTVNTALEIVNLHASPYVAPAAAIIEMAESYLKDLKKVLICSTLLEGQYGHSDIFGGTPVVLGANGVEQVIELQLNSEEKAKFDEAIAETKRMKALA

Assay [4] is described as follows: inhibition of 3D7 malaria parasite growth – strain 3D7 (AID 2306).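 Further: 0% = DMSO wells and 100% = chloroquine plus artemisinin control wells.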 Particulars: P. falciparum 3D7 erythrocytic growth, LDH absorbance, 72 h; at 2 µM; hits give high values.
For assay [5], the target named is Calcium-dependent protein kinase 1 (Plasmodium falciparum (isolate 3D7)) (UniProt P62344). The assay is described as follows: PfCDPK1 kinase inhibitors, biochemical, TCAMS library (AID 1159585; cut-off not given, nearly all actives have IC50 up to about 0.98 µM;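 further: inhibitors leave more ATP so luminescence rises with inhibition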). Particulars: recombinant PfCDPK1, Kinase-Glo ATP depletion luminescence. A general note: Kinase-Glo measures the ATP left after a reaction by luminescence.
Calcium-dependent protein kinase 1 (Plasmodium falciparum (isolate 3D7)), sequence (P62344 whole entry, looked up): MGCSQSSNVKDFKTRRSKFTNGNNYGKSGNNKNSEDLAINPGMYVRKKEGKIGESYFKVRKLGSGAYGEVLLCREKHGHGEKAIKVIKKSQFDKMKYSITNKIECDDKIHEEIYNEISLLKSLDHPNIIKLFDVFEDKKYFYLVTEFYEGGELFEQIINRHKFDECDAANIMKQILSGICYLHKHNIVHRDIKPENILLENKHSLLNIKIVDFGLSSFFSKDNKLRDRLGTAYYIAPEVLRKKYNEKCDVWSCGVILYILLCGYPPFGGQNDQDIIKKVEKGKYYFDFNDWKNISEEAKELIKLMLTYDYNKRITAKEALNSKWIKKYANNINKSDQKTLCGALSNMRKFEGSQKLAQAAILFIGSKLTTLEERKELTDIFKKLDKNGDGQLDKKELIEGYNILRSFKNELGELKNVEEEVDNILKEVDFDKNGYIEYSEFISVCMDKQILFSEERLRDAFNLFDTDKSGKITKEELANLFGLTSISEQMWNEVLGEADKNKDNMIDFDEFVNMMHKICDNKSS
The target of assay [6] is Plasmodium falciparum protein kinase 6 (PK6, PF3D7_1337100) (UniProt Q8IDW1). Briefly: PfPK6 kinase inhibitors, biochemical, TCAMS library (AID 1159586). Particulars: recombinant PfPK6, Kinase-Glo ATP depletion luminescence.
Plasmodium falciparum protein kinase 6 (PK6, PF3D7_1337100), sequence (Q8IDW1 1-305): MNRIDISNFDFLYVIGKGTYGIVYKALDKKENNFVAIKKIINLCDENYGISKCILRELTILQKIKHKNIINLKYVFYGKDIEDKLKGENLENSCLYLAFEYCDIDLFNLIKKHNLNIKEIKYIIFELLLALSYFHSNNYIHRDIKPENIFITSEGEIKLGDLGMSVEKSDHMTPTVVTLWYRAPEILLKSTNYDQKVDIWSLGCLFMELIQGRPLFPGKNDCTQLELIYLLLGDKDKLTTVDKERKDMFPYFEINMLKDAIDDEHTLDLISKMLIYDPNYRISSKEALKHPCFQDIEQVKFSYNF
Assay [7] has as its target Protein kinase 7 (PK7), Plasmodium falciparum 3D7 (PF3D7_0213400) (UniProt Q7YTF7). The assay is described as follows: inhibition of Plasmodium PK7 catalytic activity – biochemical, TCAMS antimalarial set, Kinase-Glo luminescence (AID 1159587). Conditions: recombinant PfPK7, Kinase-Glo ATP depletion luminescence.
In assay [8] the target is Calcium-dependent protein kinase 4 (Plasmodium falciparum (isolate 3D7)) (UniProt Q8IBS5). The assay is described as follows: PfCDPK4 kinase inhibitors, biochemical, TCAMS library (AID 1159588; cut-off not given, nearly all actives have IC50 up to about 0.91 µM). Particulars: recombinant PfCDPK4, Kinase-Glo ATP depletion luminescence.
Calcium-dependent protein kinase 4 (Plasmodium falciparum (isolate 3D7)), sequence (Q8IBS5 whole entry, looked up): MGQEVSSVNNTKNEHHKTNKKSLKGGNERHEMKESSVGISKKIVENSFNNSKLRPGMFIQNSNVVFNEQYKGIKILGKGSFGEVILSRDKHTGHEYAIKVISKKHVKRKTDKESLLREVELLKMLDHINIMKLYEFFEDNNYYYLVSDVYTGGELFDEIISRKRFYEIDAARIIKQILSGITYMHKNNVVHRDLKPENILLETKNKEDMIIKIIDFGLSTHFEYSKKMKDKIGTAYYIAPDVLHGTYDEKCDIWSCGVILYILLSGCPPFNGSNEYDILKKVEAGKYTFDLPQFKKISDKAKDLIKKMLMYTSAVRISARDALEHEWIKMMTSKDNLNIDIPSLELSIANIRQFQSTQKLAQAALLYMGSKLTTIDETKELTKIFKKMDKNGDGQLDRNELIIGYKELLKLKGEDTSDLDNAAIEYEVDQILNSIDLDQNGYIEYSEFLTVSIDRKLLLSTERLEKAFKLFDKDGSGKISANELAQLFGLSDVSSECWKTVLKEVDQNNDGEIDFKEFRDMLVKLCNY

Values without a mark were called inactive. For some of these results: Potency and affinity values are given separately. Calls of active or inactive are those of the source. Unless noted, how the calls were made is not given here.

Protein kinase 7 (PK7), Plasmodium falciparum 3D7 (PF3D7_0213400), sequence (Q7YTF7 1-343): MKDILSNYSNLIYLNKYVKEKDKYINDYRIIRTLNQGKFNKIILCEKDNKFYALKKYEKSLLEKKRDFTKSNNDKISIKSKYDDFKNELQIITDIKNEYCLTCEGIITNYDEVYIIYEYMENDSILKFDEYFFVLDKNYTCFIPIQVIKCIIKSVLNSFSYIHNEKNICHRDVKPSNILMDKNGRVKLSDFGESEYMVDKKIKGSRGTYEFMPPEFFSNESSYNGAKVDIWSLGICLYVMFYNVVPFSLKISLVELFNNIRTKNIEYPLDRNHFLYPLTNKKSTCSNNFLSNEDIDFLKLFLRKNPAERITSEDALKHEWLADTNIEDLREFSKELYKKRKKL

The inhibition is the relative decrease from the control value, in per cent. As for `CC1CN=C(c2cccc(NC(=O)Nc3cccc(C4=NCC(C)N4)c3)c2)N1` (stereo not given), the growth inhibition was 98% (active) in assay [1] and 94% (active) in assay [4]. The figures for the inhibition in assay [2] and in assay [3] were 7% and -3%, respectively. The result in assay [5], in assay [6], in assay [7] and in assay [8] was inactive.
On to `CCOc1ccc(-c2nonc2NC(=O)c2ccccc2F)cc1OCC`, for which the growth inhibition in assay [1] is 100% (active); in assay [4], 90% (active). The inhibition in assay [2] is -8%; in assay [3] it was 0%. The outcome in assay [5], in assay [6], in assay [7] and in assay [8] was inactive.
Take `Cc1cc(Nc2ccc3c(c2)CCC3)n2ncnc2n1`: the growth inhibition in assay [1] is 48%; in assay [4] it was 86% (active). Besides, the inhibition was 4% in assay [2] and -2% in assay [3]. Further, the outcome in assay [5], in assay [6], in assay [7] and in assay [8] was inactive.
As to `Cc1ccccc1CN1CCCN(Cc2ccc(C(=O)Nc3ccc(C(C)(C)C)cc3)cc2)CC1`, the growth inhibition is 5% in assay [1] and 89% (active) in assay [4]. In addition, the inhibition in assay [2] is 52% (active); in assay [3], -1%. Besides, the result in assay [5], in assay [6], in assay [7] and in assay [8] was inactive.
For `COc1ccc(CCN(C)CCCOc2ccc(NC(=O)c3cccc4c(=O)c5ccccc5[nH]c34)cc2)cc1OC`, the results for the growth inhibition in assay [1] and in assay [4] were 45% and 94% (active), respectively. The inhibition is 80% (active) in assay [2] and 1% in assay [3]. The result in assay [5], in assay [6], in assay [7] and in assay [8] was inactive.
On to `O=C(Nc1ccc(-c2nc3ccccc3[nH]2)cc1)C1CCN(Cc2ccc(F)cc2)CC1`, for which the growth inhibition in assay [1] was 91% (active); in assay [4], 102% (active). In addition, the inhibition in assay [2] was 13%; in assay [3], 1%. Moreover, the result in assay [5], in assay [6], in assay [7] and in assay [8] was inactive.
As for `NC(=O)c1ccccc1OCC(=O)Nc1cccc(-c2ccc(-c3nc4ccc(C(F)(F)F)cc4[nH]3)cc2)c1`, the growth inhibition in assay [1] is 17%; in assay [4] it was 92% (active). Further, the results for the inhibition in assay [2] and in assay [3] were 58% (active) and -2%, respectively. The result in assay [5], in assay [6], in assay [7] and in assay [8] was inactive.
As for `c1cn(CCCNc2ncc(-c3ccsc3)c(-c3nccs3)n2)cn1`, the values for the growth inhibition in assay [1] and in assay [4] were 51% (active) and 94% (active), respectively. In addition, the inhibition in assay [2] was -11%; in assay [3], -4%. The outcome in assay [5], in assay [6], in assay [7] and in assay [8] was inactive.
`Cc1c(CNCCCNc2cc(=O)c3ccccc3[nH]2)sc(-c2ccco2)c1Br`: the growth inhibition in assay [1] was 39%; in assay [4], 93% (active). The inhibition in assay [2] is -4%; in assay [3], -1%. Moreover, the outcome in assay [5], in assay [6], in assay [7] and in assay [8] was inactive.
Regarding `CCN(CC)Cc1cc(Nc2c3ccc(Cl)cc3nc3cccc(OC)c23)ccc1O`, the results for the growth inhibition in assay [1] and in assay [4] were 98% (active) and 101% (active), respectively. Further, the inhibition is 8% in assay [2] and -3% in assay [3]. Further, the result in assay [5], in assay [6], in assay [7] and in assay [8] was inactive.
Consider `COc1ccc(CN(C)CCCc2ccc(NC(=O)c3cccc4c(=O)c5ccccc5[nH]c34)cc2)cc1OC`, for which the growth inhibition in assay [1] was 54% (active); in assay [4] it was 99% (active). Further, the inhibition is 77% (active) in assay [2] and -1% in assay [3]. For the same compound, the result in assay [5], in assay [6], in assay [7] and in assay [8] was inactive.
For `O=C1NC(c2ccc(N3CCCCCC3)cc2)Nc2ccccc21` (stereo not given), the growth inhibition in assay [1] and in assay [4] was 96% (active) each time. In addition, the inhibition is 19% in assay [2] and 0% in assay [3]. Moreover, the result in assay [5], in assay [6], in assay [7] and in assay [8] was inactive.
For the compound `COc1cc(N(Cc2ccccc2C)S(=O)(=O)Cc2ccccc2[N+](=O)[O-])c(OC)cc1Cl`, the growth inhibition is 44% in assay [1] and 94% (active) in assay [4]. Moreover, the figures for the inhibition in assay [2] and in assay [3] were 16% and -2%, respectively. Moreover, the outcome in assay [5], in assay [6], in assay [7] and in assay [8] was inactive.
In the case of `CN1CCCN(c2ccnc3cc4c(cc23)N(C(=O)c2ccc(C(F)(F)F)cc2)CC4)CC1`, the figures for the growth inhibition in assay [1] and in assay [4] were 63% (active) and 101% (active), respectively. In addition, the inhibition in assay [2] is 10%; in assay [3] it was 1%. In addition, the result in assay [5], in assay [6], in assay [7] and in assay [8] was inactive.
On to `COc1ccc(NC(=O)CCNc2cc(C)nc(NCc3ccccc3C)n2)cc1`, for which the results for the growth inhibition in assay [1] and in assay [4] were 61% (active) and 94% (active), respectively. The inhibition was 7% in assay [2] and -1% in assay [3]. Besides, the outcome in assay [5], in assay [6], in assay [7] and in assay [8] was inactive.
With `Cc1ccc(Nc2nc(C)cc(N3CCN(c4ccccc4)CC3)n2)cc1`, the growth inhibition in assay [1] was 72% (active); in assay [4], 93% (active). The inhibition is 4% in assay [2] and 3% in assay [3]. For the same compound, the outcome in assay [5], in assay [6], in assay [7] and in assay [8] was inactive.
Take `COc1cc(CN2CCC(CO)(Cc3cccc(C(F)(F)F)c3)CC2)c(Cl)cc1O`: the figures for the growth inhibition in assay [1] and in assay [4] were 64% (active) and 99% (active), respectively. Besides, the inhibition in assay [2] was 12%; in assay [3], 6%. Further, the result in assay [5], in assay [6], in assay [7] and in assay [8] was inactive.
Take `CN1Cc2ccc(NS(=O)(=O)c3ccc(-c4ccoc4)cc3)cc2C1`: the growth inhibition in assay [1] was 2%; in assay [4], 97% (active). Also, the inhibition in assay [2] is -3%; in assay [3] it was -2%. For the same compound, the outcome in assay [5], in assay [6], in assay [7] and in assay [8] was inactive.
As to `CC(=O)N(Cc1ccc(CC(C)NCCc2cccc(Cl)c2)cc1)Cc1ccc(CC(C)NCCc2cccc(Cl)c2)cc1` (stereo not given), the growth inhibition was 94% (active) in assay [1] and 101% (active) in assay [4]. Also, the inhibition was 98% (active) in assay [2] and -4% in assay [3]. In addition, the result in assay [5], in assay [6], in assay [7] and in assay [8] was inactive.
As for `CCCCCCCN1CC[C@@H](CCCc2ccnc3ccc(OCCCCNC(N)=O)cc23)[C@@H](CC)C1`, the growth inhibition in assay [1] is 18%; in assay [4], 93% (active). In addition, the inhibition is 41% in assay [2] and -3% in assay [3]. In addition, the outcome in assay [5], in assay [6], in assay [7] and in assay [8] was inactive.

(Values after PubChem BioAssay.)
